Shown are actives, neighbours in structure and some others; about 10% of the full set was active somewhere.
hNpr1 antagonist = Natriuretic polypeptide receptor (hNpr1) antagonism - Primary qHTS; Atrial natriuretic peptide receptor 1 (Homo sapiens), P16066; HEK293 hNpr1 GloSensor cGMP, ANP-stimulated luminescence; Potency, µM (titrated, usually from 46.3 µM), actives largely listed as inhibitors; hit rate 1.6% among 76,000; calls by dose curve; note: nearly all actives have a fitted effect of over 60% in size
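HEK293 cells stably expressing human Npr1 and cGMP GloSensor pGS-40F, loaded 2 h with 2% GloSensor reagent, given compound 30 min at room temperature. Luminescence read before and 20 min after 0.1 nM hNppA.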
FLuc inh-1 = Firefly luciferase inhibition profiling of diverse chemical library using quantitative high-throughput screening; purified P. pyralis luciferase, luminescence, biochemical; Potency, µM (series often up to 115 µM), actives largely listed as inhibitors; hit rate 2.5% among 76,000; note: nearly all actives have a fitted effect of over 65% in size
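Biochemical qHTS: compound (6-point titration) added to 10uM D-luciferin plus 10uM ATP in Tris acetate pH 7.5 buffer with Mg, Tween-20 and BSA, then purified enzyme at 10nM; light output imaged.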
3T3 cytotox = Cytotoxic Profiling in NIH 3T3 Cell Line of Diverse Libraries Using Quantitative High-Throughput Screening | Potency, µM (highest dose often 96.7 µM), hits mostly inhibitors | hit rate 4.3% among 94,000 | NIH 3T3 viability, CellTiter-Glo ATP luminescence, 48-72 h; note: nearly all actives have a fitted effect of over 55% in size
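Viability of NIH 3T3 cells after 48 or 72 hr compound treatment at 37 °C was assessed by CellTiter-Glo, with luminescence imaged following a 10 min room-temperature step.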
GPT2 inhibitor = Primary qHTS assay for inhibitors of Glutamate pyruvate transaminase 2 (GPT2); Alanine aminotransferase 2 (Homo sapiens), Q8TD30; Recombinant GPT2, coupled pyruvate oxidase/HRP Amplex Red fluorescence; Potency, µM (series often up to 57.7 µM), most hits filed as inhibitors; hit rate 0.25% among 100,000; note: nearly all actives have a fitted effect of over 60% in size
Target sequence (Q8TD30 whole entry, looked up): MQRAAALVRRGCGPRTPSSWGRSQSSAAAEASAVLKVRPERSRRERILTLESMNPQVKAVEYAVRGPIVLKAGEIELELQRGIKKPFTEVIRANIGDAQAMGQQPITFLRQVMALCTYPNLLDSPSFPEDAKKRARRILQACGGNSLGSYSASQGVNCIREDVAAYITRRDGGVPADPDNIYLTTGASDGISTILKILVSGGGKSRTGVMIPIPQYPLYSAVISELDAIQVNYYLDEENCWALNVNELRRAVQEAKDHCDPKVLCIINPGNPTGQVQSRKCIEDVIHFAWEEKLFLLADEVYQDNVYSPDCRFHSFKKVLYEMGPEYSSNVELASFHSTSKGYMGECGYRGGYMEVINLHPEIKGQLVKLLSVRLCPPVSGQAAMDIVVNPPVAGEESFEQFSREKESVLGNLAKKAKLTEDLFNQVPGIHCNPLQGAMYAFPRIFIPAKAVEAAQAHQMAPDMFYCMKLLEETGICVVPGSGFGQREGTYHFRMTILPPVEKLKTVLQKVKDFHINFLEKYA
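Fluorescence of coupled pyruvate oxidase/HRP/Amplex Red system (50uM Amplex, 30 min, dark) reports pyruvate formed by GPT2. Enzyme reaction: 10ng/uL GPT2, 2mM L-alanine, 250uM a-KG, 30 min room temperature, pH 7.5; 50uM AOA control.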
HEK cytotox = Cytotoxic Profiling in HEK 293 Cell Line of Diverse Libraries Using Quantitative High-Throughput Screening; Potency, µM (doses to about 115 µM), most hits filed as inhibitors; AID 1345083, 2018; hit rate 6.6% among 94,000; HEK 293 viability, ATP luminescence (CellTiter-Glo), 48-72 h; note: nearly all actives have a fitted effect of over 60% in size
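Luminescence from cellular ATP, measured with CellTiter-Glo, indicates HEK 293 viability. Cells plated at 250 cells/well are treated with compound for 48 or 72 hr at 37 degree Celsius before reagent addition.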
FLuc SDR no ATP = Firefly luciferase (FLuc-C-HiBiT) SDR gain of signal screen - without ATP | AID 1963318, 2024 | Purified FLuc-C-HiBiT, Nano-Glo HiBiT luminescence, no ATP | hit rate 7.8% among 1,300 | shares compounds with FLuc inh-1 | Potency, µM (titrated, usually from 32.7 µM), usual class: activators; note: nearly all actives have a fitted effect of over 55% in size
FLuc SDR ATP = Firefly luciferase (FLuc-C-HiBiT) SDR gain of signal screen - plus ATP; hit rate 8.7% among 1,300; AID 1963319, 2024; shares compounds with FLuc inh-1; purified FLuc-C-HiBiT + ATP, HiBiT complementation luminescence; Potency, µM (series often up to 32.7 µM), hits mostly activators;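 note: signal reports ligand binding via conformational change of the enzyme rather than luciferase catalysis; nearly all actives have a fitted effect of over 55% in size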
FLuc inh-2 = Firefly luciferase (FLuc-C-HiBiT) enzymatic inhibition screen - Functional assay; shares compounds with FLuc inh-1; purified FLuc-C-HiBiT enzyme, luciferin luminescence; Potency, µM (doses to about 32.7 µM), usual class: inhibitors; hit rate 42% among 1,300; note: nearly all actives have a fitted effect of over 70% in size
A number is an active result; 0 = inactive; ? = inconclusive; - = no result shown. Unless noted, calls come from the whole dose curve; as a rule, active = well fitted curve in the direction sought with a large enough effect; inconclusive = small, poorly fitted or top-dose-only effect, or another doubt; inactive = no such curve, though single readings can be large; an effect the other way counts as inactive or inconclusive.

SMILES	hNpr1 antagonist	FLuc inh-1	3T3 cytotox	GPT2 inhibitor	HEK cytotox	FLuc SDR no ATP	FLuc SDR ATP	FLuc inh-2
COc1cccc(C(=O)N2CCN(c3nccc(Nc4ccccc4Cl)n3)CC2)c1	-	-	?	0	35.5µM	-	-	-
CCc1nc(-c2ccc(OC3CCN(C(=O)C4CC4)C3)cc2)no1 (stereo unspecified)	?	7.9µM	?	0	?	0	0	?
Cc1ccc(C2NC(=O)N(CC(=O)Nc3c(C)cccc3Cl)C3=C2C(=O)OC3)cc1 (stereo unspecified)	0	0	0	0	0	-	-	-
Cc1nc(C)c(C(=O)N2CCC(Oc3ccc(-c4noc(-c5ccccc5)n4)cc3)C2)s1 (stereo unspecified)	6.3µM	5.6µM	?	0	?	0	0	?
Cc1nc2cc(-c3cccc(F)c3)nn2c(C)c1CCC(=O)NC1CCCCC1	-	-	-	-	-	0	?	?
Cc1ccc(NC(=O)CCc2c(C)nc3cc(-c4ccccc4)nn3c2C)cc1F	-	-	-	-	-	0	?	?
Cc1ccc(C)c(-c2cc3c(=O)n(CCNC(=O)Cc4cccs4)ccn3n2)c1	0	0	?	0	?	-	-	-
COc1cccc(CNC(=O)C2CCCN2C(=O)c2cccc(-c3cccc(OC)c3)c2)c1 (stereo unspecified)	-	-	?	0	?	-	-	-
O=C(NCC(F)(F)F)C1CCCN1c1nc2ncccc2o1 (stereo unspecified)	0	0	0	0	0	0	0	0
COc1ccc(C(=O)N2CCC(n3cc(-c4nc(C(C)C)no4)nn3)C2)cc1OC (stereo unspecified)	0	0	0	0	0	-	-	-
Cc1sc2cc(C(=O)N3CCCC3)[nH]c2c1CN1CCCCC1	0	0	0	0	0	-	-	-
Cn1c(=O)c2ccnn2c2ccc(C(=O)NCC3CCN(Cc4cccc(F)c4)CC3)cc21	0	0	?	0	79.4µM	-	-	-
COc1cccc(-c2cccc(COc3cnc4c(ccn4CC(=O)O)c3)c2)c1F	0	13µM	?	0	0	0	0	13µM
CN1CCCCCCN(S(=O)(=O)c2ccc3c(c2)CCC3)[C@H]2CCC[C@H]2C1=O	0	0	?	0	?	-	-	-
O=C(NCCC1CCCCC1)c1ccc2nccn2c1	0	?	?	0	50.1µM	-	-	-
CN1CCC2(C1)CN(CC1CC1)c1ccc(C(=O)NC3CCC3)cc12 (stereo unspecified)	0	0	?	?	?	-	-	-
COc1ccc(CCNC(=O)c2nc3sccn3c2-c2cccnc2)cc1	-	-	0	0	0	-	-	-
CN(C)C(=O)NC1CCCN(Cc2ccc(-c3cncnc3)cc2)C1 (stereo unspecified)	-	-	0	0	?	-	-	-
Cn1cc(/C=C2\C(=O)Nc3cccnc32)c2ccccc21	-	-	-	-	-	0	0	?
CC(=O)c1ccc(NC(=O)CCc2c(C)nc3cc(-c4ccc(Cl)cc4)nn3c2C)cc1	-	-	-	-	-	0	?	?
C=CCOc1cccc(-c2nc(C(=O)N(C)Cc3ccco3)cs2)c1	0	?	?	0	?	-	-	-
COc1ccc2cc(C3CN(C(=O)CNC(=O)C(C)C)CCO3)ccc2c1 (stereo unspecified)	0	8.9µM	0	0	0	?	?	?
O=C(NC1CCCCCC1)c1nc2sccn2c1-c1ccccc1	-	-	?	0	?	-	-	-
CCOC(=O)C1CCCN(C(=O)c2cn3cc(-c4ccc(OC)cc4)sc3n2)C1 (stereo unspecified)	-	-	?	0	?	-	-	-
Cc1ccc(-c2cccc(COc3cnc4c(ccn4CC(=O)O)c3)c2)cc1	0	7.9µM	0	0	?	0	0	?
SMILES	hNpr1 antagonist	FLuc inh-1	3T3 cytotox	GPT2 inhibitor	HEK cytotox	FLuc SDR no ATP	FLuc SDR ATP	FLuc inh-2
Cc1ccc(-c2cc3c(=O)n(CCNC(=O)c4cccnc4)ccn3n2)c(C)c1	0	8.9µM	?	0	?	0	?	?
CC(=O)Nc1cccc2ccc(OCc3nnc(C(=O)N4CCC[C@@H]4c4ccc(Br)cc4)n3Cc3ccccc3)cc12	0	0	?	0	?	-	-	-
Cc1nc2c(NC(=O)Nc3cccc(C(F)(F)F)c3)cccn2n1	0	?	?	0	35.5µM	-	-	-
CN(C)c1cccc(C(=O)NCC2CCN(c3cc(-c4ccc(F)cc4)[nH]n3)CC2)c1	0	?	?	?	?	-	-	-
COc1cccc(CNC(=O)Cn2c(-c3cccc(Cl)c3)nc(C)c(CCO)c2=O)c1	0	0	?	0	22µM	-	-	-
CCOc1ccccc1CN1CCC2(CCN(C(=O)N(C)C)CC2)Oc2ccccc21	0	0	?	0	?	-	-	-
COc1ccc(C(=O)NCCn2ccn3nc(-c4ccc(C)cc4C)cc3c2=O)cc1F	?	1.3µM	?	0	?	0	?	3.5µM
CCCC(=O)Nc1cnc(-c2ccc(C)cc2)nc1	?	2µM	0	0	?	?	?	3.5µM
Cc1ccc(Cn2cc(-c3ccncc3)cc2C(=O)O)cc1	0	0	?	0	0	0	0	0
Cn1ncc2c(C(=O)NC3CCOCC3)cc(-c3ccc(C(F)(F)F)cc3)nc21	-	-	0	-	0	-	-	-
Cc1ccc(C2Cn3nnc(C(=O)N4CCN(C(=O)c5ccc(F)cc5)CC4)c3CO2)cc1 (stereo unspecified)	0	0	0	0	0	-	-	-
COc1cc(OC)cc(C(=O)N2CC(c3noc(-c4ccccc4)n3)C2)c1	0	0	0	0	0	-	-	-
O=C(NCC1CCCCC1)c1cn2cc(-c3ccccc3)sc2n1	-	-	?	0	?	-	-	-
COc1ccc(CN2CCC3(C2)C(=NC2CCCC2)NC(=O)N3c2cc(F)cc(F)c2)cc1 (stereo unspecified)	-	-	?	0	?	-	-	-
Cc1cc(=O)n(CC(=O)N[C@@H]2CCOC[C@H]2Oc2ccccn2)nc1C	0	0	0	0	0	-	-	-
COc1ccc(CN2C[C@H]3CN(Cc4ccc(C(F)(F)F)cc4)CCN3C2=O)cc1	?	0	?	0	?	-	-	-

Assay outcomes: PubChem BioAssay, National Center for Advancing Translational Sciences (NCATS)
